Test [1] can be described thus: AP1 Signaling Pathway (AID 357; active = well fitted curve in either direction with a large enough effect, not every such curve was filed as active; note: % is set by controls: 0 for no effect and ±100 for the full control effect). The settings on record: ME-180 (cervical carcinoma) AP-1-bla reporter, EGF-induced, beta-lactamase ratio, 5 h; at 38 µM (top of the series). The gist of the method: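 AP-1-bla ME-180 cells with beta-lactamase reporter under AP-1 response element, stimulated with EC50 EGF; compounds titrated, 5 hours at 37 degrees Celsius. CCF4 read at 460/530 nm ratio; positive and negative modulators judged by AC50.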

Test [2] can be described thus: NFAT Signaling Pathway (AID 444; active = well fitted curve in either direction with a large enough effect, not every such curve was filed as active;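 note: carbachol stimulus at about its EC50 of 1 µM final; % is set by controls: 0 for no effect and ±100 for the full control effect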). The following applies: Jurkat NFAT-bla M1, carbachol, beta-lactamase ratio, 5 h; at 38 µM (top of the series). The gist of the method:
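Read-out: CCF4 FRET ratio (460 nm/530 nm) after 1 h RT dye loading, used for %activity and AC50 from titration series. Cells: Jurkat NFAT-β-lactamase/M1 line, treated with compound plus 1 uM carbachol for 5 h, 37 °C.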

Test [3] has as its target Glucocorticoid receptor (Homo sapiens) (UniProt P04150). The experiment in a line: GR-GFP Redistribution (AID 450;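 active = compounds whose dose series gives a full or clear partial fitted curve of increased nuclear translocation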; note: potency is the fitted concentration of half-maximal effect). The following applies: U2OS GR-GFP nuclear translocation, laser cytometry, 2 h.
The target is the same in test [4]. The experiment in a line: GR-EFC Redistribution (AID 451; calls by dose curve; note: potency is the fitted concentration of half-maximal effect). The settings on record: CHO-K1 GR-EFC translocation, beta-gal luminescence, 2 h. In outline: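 Translocation of GR-ED fusion to nuclear EA restores b-gal, read by luminescence after 1 h room-temperature detection. Engineered CHO-K1 biosensor cells, 1,000/well, exposed 2 h at 37 C to titrations up to 46 uM final.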

Test [5] concerns the target 3',5'-cyclic-AMP phosphodiesterase 4B (Homo sapiens) (UniProt Q07343). As to the kind of experiment: qHTS Assay for Inhibitors of PDE-IV (AID 607; active = well fitted activation curve with a large enough effect in the main read-out, with a control signal flat, not every such curve was filed as active; note: % of control where 0% means no effect). In outline: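 ACTOne HEK293 cells carry a modified cAMP-gated CNG channel and express endogenous PDE4; plated 1000 cells/well, compounds up to 22.9 uM final. Membrane-potential dye fluorescence (ex 535/em 590) was read; parental cells received 10 uM forskolin + 100 uM RO 20-1724.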
(In qHTS, concentration-response curves come from the screen itself.)

The target of test [6] is Guanine nucleotide-binding protein G(i) subunit alpha-1 (Homo sapiens) (UniProt P63096). The experiment in a line: qHTS Assay for Inhibitors of RGS12 GoLoco Motif Activity (Green Fluorophore) (AID 879).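 Note: 0% = labeled peptide with Gαi1 and full inhibition = labeled peptide alone without protein; negative values mean loss of peptide binding seen as reduced polarization.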 The gist of the method: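 Fluorescence polarization assay: 50 nM Gαi1 with 10 nM FITC-labeled RGS12 GoLoco peptide in 10 mM Tris pH 7.5, 150 mM NaCl, 0.1 mM GDP, 0.05% NP40, 10 min at room temperature with compound.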

Test [7] can be described thus: Confirmation and Secondary Assay for Modulators of Hemoglobin Beta Chain Splicing at IVS2 654 locus (AID 910).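 Note: HeLa cells stably carrying EGFP split by mutant beta-globin IVS2-654 intron; per-well total GFP intensity by laser scanning cytometry after 2-day treatment; % of control where 0% means no effect.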 The gist of the method:
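Readout: per-well total peak green fluorescence (488 nm ex, 500–520 nm em) from objects 5–250 µm, reflecting correct splicing of an EGFP-654 reporter. Compounds were applied for 2 days at 37 °C to overnight-plated HeLa EGFP-654 cells; controls were DMSO and 500 nM IVS2-654 PNA.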

Test [8] can be described thus: Confirmation and Secondary Assay for Modulators of Hemoglobin Beta Chain Splicing at IVS2 705 locus (AID 930).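 Note: HeLa cells stably expressing the EGFP-705 splicing reporter; GFP fluorescence per well restored by corrected splicing of the IVS2-705 intron in EGFP; % of control where 0% means no effect.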 In outline:
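First, HeLa EGFP-705 cells are seeded at 500/well in Optimem with 2% FCS and left overnight. Next, compound or DMSO is added for 2 days. Finally wells are laser-scanned and total peak GFP intensity scored.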

Test [9] addresses Muscarinic acetylcholine receptor M1 (Rattus norvegicus) (UniProt P08482). As to the kind of experiment: qHTS Assay for Antagonists of Acetylcholine Muscarinic M1 Receptor: Measurement of IP-One Response (AID 944). Note: nearly all actives have a fitted effect of over 75% in size. In outline:
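Steps: plate transfected CHO-M1 cells overnight; add test compound, 10 min; add carbachol (200 nM, EC80) in stimulation buffer with LiCl; incubate 30 min; add labelled IP1 tracer and anti-IP1 antibody in lysis buffer; read HTRF after 10 min.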

Test [10] addresses Pyruvate kinase (Leishmania mexicana) (UniProt Q27686). As to the kind of experiment: qHTS Validation Assay for Inhibitors of Leishmania Mexicana Pyruvate Kinase (AID 945).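 Note: 0% = DMSO only neutral control wells.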 In outline:
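qHTS eight-point titrations against 0.2 nM LmPYK (E451W) in imidazole buffer pH 7.2 with 0.5 mM PEP, 0.1 mM ADP; 1 h, room temperature. Readout: PKLight luminescence, normalized to neutral DMSO wells.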

The target of test [11] is Alpha-galactosidase A (Homo sapiens) (UniProt P06280). The experiment in a line: Counterscreen for Glucocerebrosidase Inhibitors: qHTS Assay for Human alpha-Galactosidase at pH 4.5 (AID 992). Note: 0% is about no effect. In outline:
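Enzyme at 2 nM final was combined with compound (0.7 nM to 77 uM) and 80 uM 4-methylumbelliferyl alpha-D-galactopyranoside in 50 mM citric acid, 0.005% Tween-20, pH 4.5. After 20 min at room temperature, fluorescence was read (Ex 365/Em 440 nm); AC50 came from Hill fits.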
Background: Counterscreens check selectivity or assay interference.

Test [12] concerns the target alpha-glucosidase (Oryza sativa, rice) (UniProt Q653V4). As to the kind of experiment: Counterscreen for Glucocerebrosidase Inhibitors: qHTS Assay for Rice alpha-Glucosidase at pH 5.0 (AID 997).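 Note: 0% = full activity with enzyme and -100% = basal without enzyme.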 In outline:
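Rice alpha-glucosidase (4 nM final) with 400 uM 4-methylumbelliferyl-alpha-D-glucopyranoside in citrate buffer pH 5.0, 20 min at room temperature, stopped at pH 10; fluorescence 365/440 nm, compounds 0.7 nM–77 uM, AC50 from Hill fits.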

Test [13] deals with DNA dC->dU-editing enzyme APOBEC-3G (Homo sapiens) (UniProt Q9HC16). As to the kind of experiment: qHTS for inhibitors of Vif-A3G interactions: Validation (AID 588379). Note: 0% is about no effect. In outline:
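HeLa cells stably expressing Vif and A3G-eYFP, 700 cells/well, incubated overnight at 37 deg C, then exposed to compound overnight at 37 deg C. Inhibition of Vif-mediated degradation read as increased yellow fluorescence (Ex 488/Em 500-530) by laser-scanning cytometry.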

Test [14] has as its system Zika virus NS2B-NS3 protease. The experiment in a line: Primary screen GU AMC qHTS for Zika virus inhibitors (AID 1347154).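 Note: 0% = no-inhibitor control and -100% = no-enzyme control; nearly all actives have a fitted effect of over 70% in size.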 The gist of the method:
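Fluorogenic AMC-substrate cleavage by noncovalent NS2B-NS3 protease complex (25 nM, pH 8.0 Tris buffer with Tween 20) followed for 15 minutes at room temperature (~20% conversion). Percent inhibition from ex340/em450 signal change, fitted by 4-parameter Hill equation.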

Test [15] deals with Rap guanine nucleotide exchange factor 3 (Homo sapiens) (UniProt O95398). As to the kind of experiment: Confirmatory qHTS for agonist of cAMP-regulated guanine nucleotide exchange factor 3 (EPAC1) (AID 1645881).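 Note: EPAC1 catalysed release of BODIPY-GDP from Rap1B seen as fluorescence loss; nearly all actives have a fitted effect of over 75% in size.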
The target of test [16] is Rap guanine nucleotide exchange factor 4 (Homo sapiens) (UniProt Q8WZA2). The experiment in a line: Confirmatory qHTS for agonist of cAMP-regulated guanine nucleotide exchange factor 4 (EPAC2) (AID 1645884).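 Note: nucleotide exchange releases bodipy-GDP from Rap1 and this lowers its fluorescence; % is set by controls: 0 for no effect and ±100 for the full control effect; nearly all actives have a fitted effect of over 65% in size.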
For test [17], the target named is Cytochrome P450 1A2 (Homo sapiens) (UniProt P05177). The experiment in a line: p450-cyp1a2 (AID 410; calls by dose curve;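 note: -100% = full effect of reference inhibitor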). In outline: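 Inhibition was calculated relative to 57 uM furafylline (full inhibition). The reaction used human CYP1A2 at 20nM with Luciferin-ME at its Km, 100uM, driven by an NADPH-regenerating system for 60 min at room temperature.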
The target of test [18] is Mitogen-activated protein kinase 10 (Mus musculus) (UniProt Q61831). The experiment in a line: JNK3 AlphaScreen Assay (AID 530; active = well fitted curve in either direction with a large enough effect, not every such curve was filed as active;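 note: kinase came from lysate of stimulated human HepG2 cells; signal reports phosphorylation of biotinylated GST-cJun 1-79 at Ser73 with 10 µM ATP; % is set by controls: 0 for no effect and ±100 for the full control effect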). The gist of the method:
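Room-temperature AlphaScreen kinase assay; pre-activated HepG2 lysate as JNK3 source, biotin-GST-cJun(1-79) substrate, 10 uM ATP, compound 15 min preincubation.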

Test [19] has as its target Ubiquitin carboxyl-terminal hydrolase 1 (Homo sapiens) (UniProt O94782). As to the kind of experiment: Inhibitors of USP1/UAF1: Pilot qHTS (AID 504865).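 Note: rhodamine fluorescence freed from ubiquitin-rhodamine substrate followed over time; top concentration of the series differs between compounds; % is set by controls: 0 for no effect and ±100 for the full control effect; nearly all actives have a fitted effect of over 35% in size.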 In outline: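 Enzyme-free wells gave the negative control, while test wells held 1nM USP1/UAF1 preincubated with compound for 15 min at room temperature. Ub-Rho at 150nM final started the reaction, and fluorescence at 480/540 nm was recorded kinetically.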

Test [20] concerns the target Cytochrome P450 3A4 (Homo sapiens) (UniProt P08684). The experiment in a line: qHTS Assay for Inhibitors and Substrates of Cytochrome P450 3A4 (AID 884). Note: % is set by controls: 0 for no effect and ±100 for the full control effect; nearly all actives have a fitted effect of over 50% in size. The gist of the method:
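20 nM human CYP3A4 with 25 uM Luciferin-PPXE (at KM) in 200 mM KPO4, preincubated 10 min with compound; NADPH regeneration started a 60 min RT reaction. Luciferin detected by luminescence, normalized to 57 uM ketoconazole as full inhibition.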

For test [21] the target is unchanged. The experiment in a line: qHTS Assay for Activators of Cytochrome P450 3A4 (AID 885). Note: potency is the fitted concentration of half-maximal effect; nearly all actives have a fitted effect of over 65% in size. The gist of the method:
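20nM CYP3A4 + 25uM Luciferin-PPXE (=KM), 200mM KPO4; cpd 10 min RT; NADPH regen, 60 min RT; stop w/ detection buffer, 20 min; luminescence. Normalized to 57 uM ketoconazole.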

Test [22] can be described thus: qHTS for Inhibitors of the vitamin D receptor (VDR): Hit Validation using a Texas Red Assay (AID 602201). Note: potency is the fitted concentration of half-maximal effect. The following applies: VDR coregulator binding, Texas Red fluorescence polarization; agonist-bound VDR ligand-binding domain. The gist of the method: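 After a 2-hour room-temperature incubation, polarization of Texas-Red emission was read (Ex 595 nm/Em 615 nm). Final mix contained 7 nM Texas Red, 1.5 uM VDR-LBD and LG19078.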

This note sets out measurements from PubChem BioAssay (NCATS).

Values without a mark were called inactive. Records with an inconclusive call do not appear. The source made the active and inactive calls. Unless noted, calls come from the whole dose curve; as a rule, active = well fitted curve in the direction sought with a large enough effect; inconclusive = small, poorly fitted or top-dose-only effect, or another doubt; inactive = no such curve, though single readings can be large; an effect the other way counts as inactive or inconclusive.

Glucocorticoid receptor (Homo sapiens), sequence (P04150 whole entry, looked up, the tested form may be a part): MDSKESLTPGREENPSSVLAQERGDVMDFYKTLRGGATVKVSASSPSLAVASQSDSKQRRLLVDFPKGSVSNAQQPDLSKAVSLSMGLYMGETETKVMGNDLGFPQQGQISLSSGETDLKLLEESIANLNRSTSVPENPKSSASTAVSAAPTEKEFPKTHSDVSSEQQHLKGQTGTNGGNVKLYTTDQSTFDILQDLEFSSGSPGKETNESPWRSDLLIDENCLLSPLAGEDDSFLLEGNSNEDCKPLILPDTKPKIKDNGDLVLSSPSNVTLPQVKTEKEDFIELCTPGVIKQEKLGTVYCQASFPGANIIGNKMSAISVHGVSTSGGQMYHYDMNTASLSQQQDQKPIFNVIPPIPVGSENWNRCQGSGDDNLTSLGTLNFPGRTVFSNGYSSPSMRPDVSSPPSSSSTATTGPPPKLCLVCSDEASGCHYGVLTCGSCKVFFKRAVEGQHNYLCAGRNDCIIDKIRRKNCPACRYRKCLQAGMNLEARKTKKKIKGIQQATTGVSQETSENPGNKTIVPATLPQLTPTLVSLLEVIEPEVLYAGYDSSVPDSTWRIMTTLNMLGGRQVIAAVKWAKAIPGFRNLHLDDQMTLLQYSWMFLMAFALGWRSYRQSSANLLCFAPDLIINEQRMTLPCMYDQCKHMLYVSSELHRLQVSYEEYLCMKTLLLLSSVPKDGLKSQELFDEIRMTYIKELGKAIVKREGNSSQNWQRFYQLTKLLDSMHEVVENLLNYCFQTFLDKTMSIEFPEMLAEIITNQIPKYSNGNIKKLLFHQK
DNA dC->dU-editing enzyme APOBEC-3G (Homo sapiens), sequence (Q9HC16 whole entry, looked up): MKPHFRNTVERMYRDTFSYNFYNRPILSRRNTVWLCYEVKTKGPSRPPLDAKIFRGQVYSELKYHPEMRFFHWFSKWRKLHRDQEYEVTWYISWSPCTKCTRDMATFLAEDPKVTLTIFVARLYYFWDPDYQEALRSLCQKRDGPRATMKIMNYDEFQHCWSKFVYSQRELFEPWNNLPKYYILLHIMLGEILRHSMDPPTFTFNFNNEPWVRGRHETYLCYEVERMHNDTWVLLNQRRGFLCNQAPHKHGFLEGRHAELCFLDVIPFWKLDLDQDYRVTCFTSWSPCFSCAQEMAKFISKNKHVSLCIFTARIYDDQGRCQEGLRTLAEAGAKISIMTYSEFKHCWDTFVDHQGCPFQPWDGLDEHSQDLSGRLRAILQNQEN
3',5'-cyclic-AMP phosphodiesterase 4B (Homo sapiens), sequence (Q07343 whole entry, looked up): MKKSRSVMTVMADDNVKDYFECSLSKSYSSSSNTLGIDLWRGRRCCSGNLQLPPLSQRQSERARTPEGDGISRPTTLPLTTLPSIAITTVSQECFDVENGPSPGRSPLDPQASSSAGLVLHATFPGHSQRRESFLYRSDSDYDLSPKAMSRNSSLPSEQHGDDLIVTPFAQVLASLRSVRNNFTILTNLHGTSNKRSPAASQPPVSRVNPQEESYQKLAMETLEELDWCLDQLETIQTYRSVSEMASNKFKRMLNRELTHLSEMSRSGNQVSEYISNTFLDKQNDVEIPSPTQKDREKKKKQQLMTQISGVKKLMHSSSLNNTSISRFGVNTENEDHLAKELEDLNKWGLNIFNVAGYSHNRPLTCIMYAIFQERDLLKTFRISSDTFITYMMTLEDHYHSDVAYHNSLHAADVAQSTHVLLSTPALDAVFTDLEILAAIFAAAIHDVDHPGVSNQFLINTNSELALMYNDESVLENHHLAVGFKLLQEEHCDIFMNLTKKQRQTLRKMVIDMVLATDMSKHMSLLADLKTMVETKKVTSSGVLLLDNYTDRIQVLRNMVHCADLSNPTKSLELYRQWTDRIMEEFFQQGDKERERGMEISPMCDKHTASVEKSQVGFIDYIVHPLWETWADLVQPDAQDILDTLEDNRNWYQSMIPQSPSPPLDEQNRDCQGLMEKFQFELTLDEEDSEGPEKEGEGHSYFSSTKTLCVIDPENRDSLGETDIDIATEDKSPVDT
Ubiquitin carboxyl-terminal hydrolase 1 (Homo sapiens), sequence (O94782 whole entry, looked up): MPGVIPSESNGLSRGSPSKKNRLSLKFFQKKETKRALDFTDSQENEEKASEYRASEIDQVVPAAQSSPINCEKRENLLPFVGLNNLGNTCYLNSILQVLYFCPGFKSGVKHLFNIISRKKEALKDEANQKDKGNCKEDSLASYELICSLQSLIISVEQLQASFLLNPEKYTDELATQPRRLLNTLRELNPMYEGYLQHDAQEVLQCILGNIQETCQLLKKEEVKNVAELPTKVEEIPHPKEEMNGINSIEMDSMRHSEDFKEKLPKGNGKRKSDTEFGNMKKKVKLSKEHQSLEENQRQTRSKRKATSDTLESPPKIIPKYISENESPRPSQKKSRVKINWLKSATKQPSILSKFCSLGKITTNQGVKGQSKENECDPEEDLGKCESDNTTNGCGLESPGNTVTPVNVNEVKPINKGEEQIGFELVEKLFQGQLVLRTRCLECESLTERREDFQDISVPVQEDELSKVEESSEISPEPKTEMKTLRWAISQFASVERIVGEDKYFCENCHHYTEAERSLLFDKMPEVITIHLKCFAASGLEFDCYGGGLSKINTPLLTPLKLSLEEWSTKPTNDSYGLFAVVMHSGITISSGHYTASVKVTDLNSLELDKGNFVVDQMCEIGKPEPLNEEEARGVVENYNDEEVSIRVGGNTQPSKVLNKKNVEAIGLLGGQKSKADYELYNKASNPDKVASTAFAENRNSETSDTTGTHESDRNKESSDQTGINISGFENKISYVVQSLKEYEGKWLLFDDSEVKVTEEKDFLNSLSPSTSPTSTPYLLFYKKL
Cytochrome P450 3A4 (Homo sapiens), sequence (P08684 whole entry, looked up): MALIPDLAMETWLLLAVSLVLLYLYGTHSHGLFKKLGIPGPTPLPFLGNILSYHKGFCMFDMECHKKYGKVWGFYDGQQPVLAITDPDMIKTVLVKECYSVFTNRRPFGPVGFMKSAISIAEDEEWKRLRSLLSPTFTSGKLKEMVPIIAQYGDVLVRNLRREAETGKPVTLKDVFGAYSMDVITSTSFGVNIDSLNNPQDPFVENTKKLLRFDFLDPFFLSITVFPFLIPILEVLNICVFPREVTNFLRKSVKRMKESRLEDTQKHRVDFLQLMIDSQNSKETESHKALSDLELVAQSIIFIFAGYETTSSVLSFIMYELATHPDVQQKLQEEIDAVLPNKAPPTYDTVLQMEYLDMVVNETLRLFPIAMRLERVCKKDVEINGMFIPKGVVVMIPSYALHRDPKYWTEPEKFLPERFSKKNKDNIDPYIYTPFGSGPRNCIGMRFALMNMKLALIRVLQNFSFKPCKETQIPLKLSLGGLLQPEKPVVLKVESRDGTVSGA
Pyruvate kinase (Leishmania mexicana), sequence (Q27686 2-499 E452W): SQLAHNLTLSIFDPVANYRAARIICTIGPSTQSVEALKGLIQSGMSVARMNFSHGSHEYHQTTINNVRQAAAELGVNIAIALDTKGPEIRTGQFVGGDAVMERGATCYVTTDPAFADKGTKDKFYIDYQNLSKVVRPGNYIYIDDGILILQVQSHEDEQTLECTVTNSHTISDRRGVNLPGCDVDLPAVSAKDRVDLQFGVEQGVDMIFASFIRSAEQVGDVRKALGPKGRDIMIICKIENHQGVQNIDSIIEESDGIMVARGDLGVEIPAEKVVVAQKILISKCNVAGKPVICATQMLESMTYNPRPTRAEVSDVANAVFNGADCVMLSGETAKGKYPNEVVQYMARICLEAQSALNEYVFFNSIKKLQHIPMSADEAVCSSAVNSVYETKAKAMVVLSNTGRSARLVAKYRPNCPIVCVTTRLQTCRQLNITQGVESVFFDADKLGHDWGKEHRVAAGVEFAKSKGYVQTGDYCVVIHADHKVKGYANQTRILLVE
Guanine nucleotide-binding protein G(i) subunit alpha-1 (Homo sapiens), sequence (P63096 whole entry, looked up): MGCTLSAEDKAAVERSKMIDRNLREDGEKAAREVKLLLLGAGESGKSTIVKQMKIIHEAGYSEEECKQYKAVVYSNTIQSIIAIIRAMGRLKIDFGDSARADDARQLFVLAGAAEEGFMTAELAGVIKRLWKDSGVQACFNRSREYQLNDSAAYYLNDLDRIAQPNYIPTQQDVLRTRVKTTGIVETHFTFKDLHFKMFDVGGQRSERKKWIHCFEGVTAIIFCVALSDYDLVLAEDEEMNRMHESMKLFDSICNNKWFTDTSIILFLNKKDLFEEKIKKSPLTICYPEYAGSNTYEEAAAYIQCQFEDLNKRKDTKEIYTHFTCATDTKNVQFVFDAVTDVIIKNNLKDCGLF
Cytochrome P450 1A2 (Homo sapiens), sequence (P05177 whole entry, looked up): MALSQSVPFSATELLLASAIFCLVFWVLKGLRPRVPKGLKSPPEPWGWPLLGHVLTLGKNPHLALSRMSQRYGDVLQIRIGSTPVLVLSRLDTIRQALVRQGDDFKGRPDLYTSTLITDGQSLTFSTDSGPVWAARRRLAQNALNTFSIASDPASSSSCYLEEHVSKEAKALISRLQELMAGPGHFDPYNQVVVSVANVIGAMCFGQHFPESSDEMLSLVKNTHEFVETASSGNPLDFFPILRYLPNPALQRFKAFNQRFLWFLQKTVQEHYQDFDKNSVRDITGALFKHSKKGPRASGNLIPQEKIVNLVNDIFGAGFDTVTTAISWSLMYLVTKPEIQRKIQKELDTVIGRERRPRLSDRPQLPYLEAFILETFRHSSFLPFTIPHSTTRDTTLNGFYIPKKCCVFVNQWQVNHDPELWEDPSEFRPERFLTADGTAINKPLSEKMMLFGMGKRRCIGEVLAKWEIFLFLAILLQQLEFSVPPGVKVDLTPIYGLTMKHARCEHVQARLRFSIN
Alpha-galactosidase A (Homo sapiens), sequence (P06280 whole entry, looked up): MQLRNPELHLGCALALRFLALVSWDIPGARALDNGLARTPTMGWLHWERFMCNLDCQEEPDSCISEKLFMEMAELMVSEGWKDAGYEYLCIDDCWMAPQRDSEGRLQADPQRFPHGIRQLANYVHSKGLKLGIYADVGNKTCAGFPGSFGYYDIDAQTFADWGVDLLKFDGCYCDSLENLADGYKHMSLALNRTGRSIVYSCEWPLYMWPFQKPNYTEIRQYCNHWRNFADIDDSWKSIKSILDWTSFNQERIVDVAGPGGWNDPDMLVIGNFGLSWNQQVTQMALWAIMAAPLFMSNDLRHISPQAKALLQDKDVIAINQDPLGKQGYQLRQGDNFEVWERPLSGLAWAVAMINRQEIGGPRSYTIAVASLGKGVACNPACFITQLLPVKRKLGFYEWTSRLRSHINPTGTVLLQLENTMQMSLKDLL

With `COCCOC(=O)C1=C(C)NC(C)=C(C(=O)OC(C)C)[C@@H]1c1cccc([N+](=O)[O-])c1`, the activity change, negative = inhibition was -20.1% in [1] and -10.3% in test [2]. The Potency in test [3] and in [4] was > 46 µM each time. The Potency result in [5], in test [9], in [10], in [13] and in test [14] was “inactive” in each case. Moreover, the outcome in [6], in test [7], in test [8], in test [11], in [12] and in test [15] was inactive. The compound was classed as inactive in test [16].

As to `OC[C@@H]1O[C@@H](n2cnc3c(NC4CCCC4)ncnc32)[C@H](O)[C@H]1O`, the Potency entry in test [17], in test [18], in [5], in [19], in test [13] and in test [14] was “inactive” each time. For the same compound, the Potency in [3] and in [4] was > 46 µM each time.

`Cc1c[nH]c(=O)n(CCCN2CCN(c3ccccc3OCC(F)(F)F)CC2)c1=O`: the Potency in test [3] and in [4] was > 46 µM in each case. Besides, the Potency entry in test [18], in test [5], in test [19], in test [13] and in [14] was “inactive” in each case.

For the compound `Cc1c(C2CCN(CCc3ccccc3)CC2)noc1-c1ccc(Cl)cc1`, the Potency was > 46 µM in test [3] and 15.8 µM (active) in [21]. Also, the Potency result in test [18], in test [20], in test [19] and in test [14] was “inactive” in each case.

For the compound `O=[N+]([O-])c1ccc2cn[nH]c2c1`, in test [4], the Potency is > 46 µM. In addition, the Potency entry in [19] and in test [14] was “inactive” in each case.

Turning to `COc1cc2c(cc1OC)-c1cc3nc4ccccc4nc3n1C(C)(C)C2`, the Potency in test [3] is > 46 µM; in test [4] it was > 46 µM; in test [22] it was 12.6 µM (active). The Potency entry in test [5] and in test [14] was “inactive” each time.

`C[C@@]12CC[C@@H]3c4ccc(O)cc4C[C@H](CCCCCCCCCS(=O)CCCC(F)(F)C(F)(F)F)[C@H]3[C@@H]1CC[C@@H]2O` (stereo partly specified): the Potency in test [3] was > 46 µM. The Potency result in test [18], in test [5], in test [13] and in [14] was “inactive” throughout.

Take `Cc1c(C(=O)NN2CCCCC2)nn(-c2ccc(Cl)cc2Cl)c1-c1ccc(I)cc1`: the Potency result in test [19], in test [13] and in test [14] was “inactive” each time.

Consider `COc1ccc2cc(C(C)C(=O)O)ccc2c1` (stereo unspecified), for which the result in test [7] and in test [8] was inactive. The Potency result in test [14] is “inactive”.
